Assay [1] can be described thus: NCI Yeast Anticancer Drug Screen. Data for the rad50 strain (AID 155).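 Also: 0% = growth of vehicle-only cultures of the same strain.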 Conditions: S. cerevisiae rad50 strain growth inhibition, active compounds read high. The method, boiled down: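 Compounds were tested on a yeast strain with an engineered DNA damage repair alteration; the reported value is growth inhibition normalised to vehicle treatment.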
Assay [2] in a line: NCI Yeast Anticancer Drug Screen. Data for the mec2-1 strain (AID 157). Conditions: S. cerevisiae mec2-1 strain, active compounds read high. The method, boiled down:
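Vehicle-treated cultures served as reference for growth inhibition of compound-exposed mec2-1 yeast.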

A short description of assay [3]: NCI Yeast Anticancer Drug Screen. Data for the sgs1 mgt1 strain (AID 161).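 Also: 0% = growth of cultures given vehicle only.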 Conditions: S. cerevisiae sgs1 mgt1 strain, active compounds read high. The method, boiled down:
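Inhibition of yeast growth, normalised to vehicle-treated controls, is reported for a strain bearing genetic alterations in DNA damage repair.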

Assay [4] is described as follows: NCI Yeast Anticancer Drug Screen. Data for the cln2 rad14 strain (AID 165).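 Also: 0% = growth equal to vehicle treated cultures.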 Conditions: S. cerevisiae cln2 rad14 strain, active compounds read high. The method, boiled down:
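Each compound was tested on cln2 rad14 yeast. Inhibition of growth was calculated against vehicle-exposed controls.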

The nature of assay [5]: NCI Yeast Anticancer Drug Screen. Data for the bub3 strain (AID 167). Conditions: S. cerevisiae bub3 mutant strain, active compounds read high. The method, boiled down: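 Growth of a checkpoint-deficient yeast mutant is measured after compound exposure. Values represent inhibition relative to vehicle.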
Assay [6] in a line: NCI Yeast Anticancer Drug Screen. Data for the mlh1 rad18 strain (AID 175). Conditions: S. cerevisiae mlh1 rad18 strain growth inhibition, active compounds read high. The method, boiled down:
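Vehicle-treated cultures served as the reference for growth inhibition in a yeast strain carrying DNA damage repair alterations exposed to each compound.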

[7] abbreviates: at 5.0 µM (retest, dose inferred, filed as 0.5).
Where [8] appears, read: at 50.0 µM (retest, dose inferred, filed as 5.0).

The values below come from PubChem BioAssay (NCI).

The structures appear in SMILES notation. About 79,000 compounds went through this panel and 15% of them were active in at least one assay; those are over-represented in the sample as a whole. A number with no mark means an inactive call. Calls of active or inactive are those of the source. Rule as the data show it: active = growth inhibition above about 70%; inactive = the rest.

`O=C1C(=O)c2ccccc2C=C1Br`: the growth inhibition in assay [1] (setting [7]) is 50%; in assay [1] (setting [8]), 99% (active); in assay [1] (at 50.0 µM), 99% (active); in assay [2] (setting [7]), 91% (active); in assay [2] (setting [8]), 99% (active); in assay [2] (at 50.0 µM), 99.2% (active). Moreover, the growth inhibition in assay [3] (setting [7]) is 75% (active); in assay [3] (setting [8]), 99% (active); in assay [3] (at 50.0 µM), 99.2% (active); in assay [4] (setting [7]), 67%; in assay [4] (setting [8]), 99% (active); in assay [4] (at 50.0 µM) it was 98.2% (active). Besides, the growth inhibition in assay [5] (setting [7]) is 93% (active); in assay [5] (setting [8]) it was 99% (active); in assay [5] (at 50.0 µM), 98.7% (active); in assay [6] (setting [7]), 85% (active); in assay [6] (setting [8]), 99% (active); in assay [6] (at 50.0 µM), 98.8% (active).
For `C1=C(c2ccccc2)CCc2c1ccc1ccccc21`, the growth inhibition in assay [1] (setting [7]) is 5%; in assay [1] (setting [8]) it was -8%; in assay [1] (at 50.0 µM) it was -3.45%; in assay [2] (setting [7]), -6%; in assay [2] (setting [8]), 3%; in assay [2] (at 50.0 µM), -10.8%. The growth inhibition in assay [3] (setting [7]) was 1%; in assay [3] (setting [8]), 16%; in assay [3] (at 50.0 µM) it was 0%; in assay [4] (setting [7]), -9%; in assay [4] (setting [8]) it was -10%; in assay [4] (at 50.0 µM), 4.35%. Besides, the growth inhibition is 7% in assay [5] (setting [7]); 10% in assay [5] (setting [8]); 16% in assay [5] (at 50.0 µM); -1% in assay [6] (setting [7]); 21% in assay [6] (setting [8]); 5.7% in assay [6] (at 50.0 µM).
Take `OC(CC(CC(O)(C(F)(F)Cl)C(F)(F)Cl)=NNc1ccccc1)(C(F)(F)Cl)C(F)(F)Cl`: the growth inhibition in assay [1] (setting [7]) is 87% (active); in assay [1] (setting [8]), 99% (active); in assay [1] (at 50.0 µM), 99% (active); in assay [2] (setting [7]), 91% (active); in assay [2] (setting [8]), 99% (active); in assay [2] (at 50.0 µM), 99.2% (active). For the same compound, the growth inhibition is 79% (active) in assay [3] (setting [7]); 98% (active) in assay [3] (setting [8]); 99.3% (active) in assay [3] (at 50.0 µM); 83% (active) in assay [4] (setting [7]); 99% (active) in assay [4] (setting [8]); 99.2% (active) in assay [4] (at 50.0 µM). Also, the growth inhibition in assay [5] (setting [7]) is 52%; in assay [5] (setting [8]), 99% (active); in assay [5] (at 50.0 µM) it was 99% (active); in assay [6] (setting [7]) it was 93% (active); in assay [6] (setting [8]), 99% (active); in assay [6] (at 50.0 µM) it was 99% (active).
Turning to `OC1C2CCC1C1C3C=CC(C3)C21` (configuration not stated), the growth inhibition in assay [1] (setting [7]) is 1%; in assay [1] (setting [8]), 91% (active); in assay [1] (at 50.0 µM) it was 84.8% (active); in assay [2] (setting [7]), 5%; in assay [2] (setting [8]) it was 93% (active); in assay [2] (at 50.0 µM) it was 62.2%. Also, the growth inhibition was 11% in assay [3] (setting [7]); 88% (active) in assay [3] (setting [8]); 42.4% in assay [3] (at 50.0 µM); -3% in assay [4] (setting [7]); 38% in assay [4] (setting [8]); 70.2% (active) in assay [4] (at 50.0 µM). The growth inhibition in assay [5] (setting [7]) is 11%; in assay [5] (setting [8]) it was 85% (active); in assay [5] (at 50.0 µM), 52.1%; in assay [6] (setting [7]) it was -1%; in assay [6] (setting [8]) it was 94% (active); in assay [6] (at 50.0 µM), 83% (active).
Regarding `O=C(CC(O)(CC(=O)OCc1ccccc1)C(=O)OCc1ccccc1)OCc1ccccc1`, the growth inhibition in assay [1] (setting [7]) is -3%; in assay [1] (setting [8]) it was -23%; in assay [1] (at 50.0 µM), 99.2% (active); in assay [2] (setting [7]) it was -2%; in assay [2] (setting [8]), -27%; in assay [2] (at 50.0 µM), 99.5% (active). Further, the growth inhibition is -4% in assay [3] (setting [7]); -22% in assay [3] (setting [8]); 99.1% (active) in assay [3] (at 50.0 µM); 11% in assay [4] (setting [7]); -10% in assay [4] (setting [8]); 98.2% (active) in assay [4] (at 50.0 µM). Besides, the growth inhibition is -1% in assay [5] (setting [7]); -34% in assay [5] (setting [8]); 99.4% (active) in assay [5] (at 50.0 µM); 3% in assay [6] (setting [7]); -9% in assay [6] (setting [8]); 99% (active) in assay [6] (at 50.0 µM).
On to `NC(=S)SCCC(=O)O`, for which the growth inhibition in assay [1] (setting [7]) was -2%; in assay [1] (setting [8]), 4%; in assay [1] (at 50.0 µM), -31.1%; in assay [2] (setting [7]) it was -6%; in assay [2] (setting [8]), -21%; in assay [2] (at 50.0 µM), -41.5%. Moreover, the growth inhibition was -10% in assay [3] (setting [7]); -14% in assay [3] (setting [8]); -3.95% in assay [3] (at 50.0 µM); -3% in assay [4] (setting [7]); -4% in assay [4] (setting [8]); 40.1% in assay [4] (at 50.0 µM). Moreover, the growth inhibition is -11% in assay [5] (setting [7]); -19% in assay [5] (setting [8]); -21.9% in assay [5] (at 50.0 µM); -16% in assay [6] (setting [7]); -4% in assay [6] (setting [8]); 2.85% in assay [6] (at 50.0 µM).
On to `CCCCCCCCCCCCNC(=O)NCC(OCC)OCC`, for which the growth inhibition was -3% in assay [1] (setting [7]); 96% (active) in assay [1] (setting [8]); 89.3% (active) in assay [1] (at 50.0 µM); 2% in assay [2] (setting [7]); 97% (active) in assay [2] (setting [8]); 91.5% (active) in assay [2] (at 50.0 µM). Moreover, the growth inhibition was 13% in assay [3] (setting [7]); 95% (active) in assay [3] (setting [8]); 92.3% (active) in assay [3] (at 50.0 µM); 28% in assay [4] (setting [7]); 95% (active) in assay [4] (setting [8]); 83.3% (active) in assay [4] (at 50.0 µM). In addition, the growth inhibition in assay [5] (setting [7]) is 12%; in assay [5] (setting [8]) it was 97% (active); in assay [5] (at 50.0 µM) it was 91.8% (active); in assay [6] (setting [7]), -19%; in assay [6] (setting [8]), 96% (active); in assay [6] (at 50.0 µM) it was 90.3% (active).
As for `CCOC(=O)c1c(SCC#N)n(-c2ccccc2)c(=S)n(-c2ccccc2)c1=O`, the growth inhibition in assay [1] (setting [7]) was 12%; in assay [1] (setting [8]), 35%; in assay [1] (at 50.0 µM), 80% (active); in assay [2] (setting [7]), -7%; in assay [2] (setting [8]) it was 39%; in assay [2] (at 50.0 µM) it was 81.2% (active). Besides, the growth inhibition was -8% in assay [3] (setting [7]); 48% in assay [3] (setting [8]); 75.3% (active) in assay [3] (at 50.0 µM); -6% in assay [4] (setting [7]); 77% (active) in assay [4] (setting [8]); 78% (active) in assay [4] (at 50.0 µM). The growth inhibition in assay [5] (setting [7]) is 1%; in assay [5] (setting [8]) it was 85% (active); in assay [5] (at 50.0 µM), 88.5% (active); in assay [6] (setting [7]), -11%; in assay [6] (setting [8]), 81% (active); in assay [6] (at 50.0 µM), 75.2% (active).
Take `Cc1cc(O)cc2c1c(=O)c1ccccc1n2C`: the growth inhibition in assay [1] (setting [7]) is 15%; in assay [1] (setting [8]), 29%; in assay [1] (at 50.0 µM), 39%; in assay [2] (setting [7]), 15%; in assay [2] (setting [8]), 24%; in assay [2] (at 50.0 µM) it was 24.5%. Also, the growth inhibition in assay [3] (setting [7]) is 20%; in assay [3] (setting [8]), 17%; in assay [3] (at 50.0 µM), 11.4%; in assay [4] (setting [7]) it was 15%; in assay [4] (setting [8]), 25%; in assay [4] (at 50.0 µM), 1.8%. For the same compound, the growth inhibition is 18% in assay [5] (setting [7]); 25% in assay [5] (setting [8]); 2.4% in assay [5] (at 50.0 µM); 23% in assay [6] (setting [7]); 34% in assay [6] (setting [8]); 11.6% in assay [6] (at 50.0 µM).
